Source: PubChem (several laboratories)
Keap1 Nrf2 FP – disrupts human Keap1 binding to Nrf2 peptide. Q14145. AID 504523. actives 0.15% (n = 340,000). inhibition, % at 9.4 µM. Keap1 Kelch-Nrf2 peptide fluorescence polarization, 1536-well; in the data active = inhibition above about 12%;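 also: human Keap1 Kelch domain with fluorescein labeled Nrf2 9mer peptide probe; 0% = neutral control wells and 100% = peptide positive control; higher means more block of Keap1 binding to Nrf2 peptide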
Bcl-xL primary – blocks human Bcl-xL binding to Bim BH3 peptide; Q07817; GST-Bcl-xL / FITC-Bim BH3 peptide fluorescence polarization; inhibition, % at 10.9 µM; actives 0.7% (n = 320,000); AID 2129;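 active = inhibition above the mean of all tested compounds plus 3 SD, cutoff set per campaign, cut at about 30% in these data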;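 also: 0% = DMSO wells and 100% = unlabeled Bim-BH3 peptide competitor; inhibitors lower millipolarization by displacing the labeled peptide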
LANA DNA inh – blocks KSHV LANA C-terminal domain binding to DNA; actives 0.078% (n = 340,000); MBP-C-LANA/FAM-LBS DNA binding, fluorescence polarization; AID 504423; inhibition, % at 9 µM;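 active = highest replicate inhibition at or above 60% at 9 µM, even if other replicates fall short; inactive = all replicates below 60% inhibition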;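 also: 0% = neutral control wells and 100% = 4 µM acridine orange control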
E coli Lon inh – inhibits E. coli Lon protease. P0A9M0. purified E. coli Lon protease, fluorescence polarization. inhibition, % at 7.94 µM. actives 0.42% (n = 360,000); in the data active = inhibition above about 13%, passing the limit was not always enough;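 also: 0% = enzyme with probe and DMSO and 100% = no enzyme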
Target sequence (P0A9M0 whole entry, looked up): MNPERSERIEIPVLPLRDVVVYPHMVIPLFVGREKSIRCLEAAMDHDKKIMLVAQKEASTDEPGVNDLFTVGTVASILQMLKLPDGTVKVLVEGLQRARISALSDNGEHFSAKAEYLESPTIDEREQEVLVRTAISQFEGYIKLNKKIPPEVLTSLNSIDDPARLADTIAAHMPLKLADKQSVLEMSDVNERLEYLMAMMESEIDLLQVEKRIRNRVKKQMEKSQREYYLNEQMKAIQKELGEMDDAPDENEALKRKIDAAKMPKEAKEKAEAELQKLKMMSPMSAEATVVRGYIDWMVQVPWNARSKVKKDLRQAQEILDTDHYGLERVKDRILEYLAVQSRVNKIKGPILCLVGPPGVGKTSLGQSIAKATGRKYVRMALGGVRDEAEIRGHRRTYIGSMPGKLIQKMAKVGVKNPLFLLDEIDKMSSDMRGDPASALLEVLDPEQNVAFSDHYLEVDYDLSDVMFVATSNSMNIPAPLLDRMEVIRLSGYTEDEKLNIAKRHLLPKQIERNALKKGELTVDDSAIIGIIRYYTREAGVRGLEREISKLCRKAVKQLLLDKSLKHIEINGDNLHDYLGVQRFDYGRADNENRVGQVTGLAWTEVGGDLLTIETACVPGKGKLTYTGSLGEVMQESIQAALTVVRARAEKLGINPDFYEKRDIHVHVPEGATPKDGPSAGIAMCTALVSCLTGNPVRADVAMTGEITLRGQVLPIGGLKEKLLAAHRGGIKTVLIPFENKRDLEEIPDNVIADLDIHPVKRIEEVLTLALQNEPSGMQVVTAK
MCL1 BIM primary – inhibitors of human MCL1 binding to BIM-BH3 peptide; AID 2057; inhibition, % at 10.9 µM; actives 0.68% (n = 320,000); GST-MCL1 / FITC-Bim-BH3 fluorescence polarization; Q07820;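 active = inhibition above the mean inhibition of all tested compounds plus 3 SD, set per campaign, cut at about 40% in these data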;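 also: 0% = DMSO wells and 100% = unlabeled Bim-BH3 peptide control; higher means more loss of mP so more displacement of Bim peptide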
GLD-1 TGE inh – GLD-1-TGE RNA interaction inhibition (C. elegans); Q17339; purified GLD-1 + fluorescein TGE RNA, fluorescence polarization; inhibition, % at 5.96 µM; actives 0.44% (n = 320,000); AID 2280;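 active = percent inhibition above a per-plate cutoff, the plate mean of test compounds plus 3 SD, cut at about 30% in these data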;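 also: 0% = DMSO wells with GLD-1 and probe and 100% = wells lacking GLD-1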
GLD-1 TGE cf – GLD-1 TGE RNA interaction inhibition, confirmation | GLD-1/FL-TGE RNA fluorescence polarization, biochemical | inhibition, % at 5.96 µM | shares compounds with GLD-1 TGE inh | actives 10% (n = 550);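 active = average inhibition across triplicates above the hit cutoff set in the primary screen, cut at about 32% in these data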;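 also: 0% = GLD-1 with RNA probe and DMSO and 100% = wells lacking GLD-1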
DNA intercal 2 – intercalates DNA, flagged as C-LANA false positive. shares compounds with LANA DNA inh. Acridine orange-DNA displacement, fluorescence polarization. AC50, µM (series often up to 35 µM), for inactives: at the highest dose activity change, negative = inhibition. 20 tested, under 10 active. AID 588364;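 active = signal drop with an AC50 no more than ten times the top valid dose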
eLon confirm – E. coli Lon inhibition confirmation. shares compounds with E coli Lon inh. purified E. coli Lon, fluorescence polarization. inhibition, % at 7.94 µM. actives 31% (n = 1,400). AID 602230; in the data active = inhibition above about 16%;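 also: 0% = enzyme with probe and DMSO and 100% = no enzyme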
* hit, by the source's call; x = no result given. Most compounds without a hit are left out; they make up all but 1.3% or so of the library.

SMILES	Keap1 Nrf2 FP	Bcl-xL primary	LANA DNA inh	E coli Lon inh	MCL1 BIM primary	GLD-1 TGE inh	GLD-1 TGE cf	others
CCOC(=O)N(CC)OC(=O)Nc1ccc(Cl)cc1	-14.0	5.4	-0.5	4.3	5.0	-0.2	x
Cc1ccc(C2c3sc(=O)[nH]c3SC3C(=O)NC(=O)C32)cc1 (stereo unspecified)	3.1	24.2	3.1	3.9	32.1	53.9*	28.9
CC(=O)Nc1ccc(S(=O)(=O)NCc2ccc3c(c2)cc(C)n3C)cc1	-3.0	34.2*	-0.5	48.5*	32.0	44.5*	16.8	eLon confirm=22.2*
O=C1C=C(N2CCOCC2)c2ccccc2C1=O	-0.5	0.0	5.5	10.3	0.2	1.0	x
O=C(Nc1ccc(Cl)cc1)Nc1ccc(N2CCC(C(F)(F)F)CC2)nc1	0.4	30.9*	2.0	46.6*	32.3	38.4*	22.7	eLon confirm=8.2
Cc1cccc(NC(=O)CNC(=O)[C@H]2O[C@@H](n3ccc(N)nc3=O)[C@H](O)[C@@H]2O)c1C	x	x	x	-16.3	x	x	x
CC1=C(C(N)=O)S(=O)(=O)c2ccccc21	4.8	20.1	2.6	18.4*	20.7	38.1*	24.1	eLon confirm=28.6*
COC(=O)CP(=O)(c1ccccc1)c1ccccc1	-1.9	32.0*	-0.1	-6.3	37.4	39.5*	-0.8
CC(=O)Nc1ccc(S(=O)(=O)NCc2ccc(C)cc2)cc1	-6.5	-4.3	1.3	4.6	-3.6	-7.2	x
O=[N+]([O-])c1c(Nc2ccccn2)cc(Cl)c2nonc12	-11.5	-9.2	1.3	52.5*	-39.3	42.8*	2.8	eLon confirm=-7.6
CCC(=O)OCC(=O)c1cc(C)n(-c2ccc(Br)cc2)c1C	-0.6	2.4	0.5	-9.8	1.8	1.3	x
CCN1C=C(Cc2ccc(F)cc2)C2=C(C1)C(c1ccc(F)cc1)C(C#N)=C(N)O2 (stereo unspecified)	2.0	9.5	-0.5	-13.2	8.0	41.1*	4.8
COc1ccc(NC(=O)Nc2cccc3c2O[C@H](CN(C)C(=O)Nc2ccc4c(c2)OCO4)[C@@H](C)CN([C@H](C)CO)C3=O)cc1	-5.8	x	0.4	-5.0	x	0.7	x
Cc1ccc(C(C)(C)C)cc1S(=O)(=O)Nc1cccc(S(=O)(=O)NC2=NCCC2)c1	-3.3	5.3	-0.3	-6.3	11.7	2.9	x
Cc1ccc(-c2nc(-c3ccncc3)no2)cc1C	-0.8	3.6	-1.5	2.4	5.3	37.2*	-1.8
CS(=O)(=O)c1sc2nc(-c3cccs3)cc(-c3ccccc3)c2c1N	-5.1	23.0	0.4	20.3*	-3.3	52.6*	-13.6	eLon confirm=-23.0
C/C(=C\C(=O)c1cccnc1)Nc1ccc(O)cc1	0.2	7.2	-0.3	21.6*	8.2	31.1*	-1.5	eLon confirm=7.7
CCCS(=O)(=O)c1c(S(=O)(=O)CCC)c2c(N)cccn2c1C(=O)OC	-1.0	21.1	7.4	4.1	12.1	35.4*	-1.4
Cc1ccc2nc3n(c(=O)c2c1)-c1ccc(Cl)cc1C(=O)NC3Cc1ccccc1 (stereo unspecified)	x	3.6	x	x	2.8	32.8*	0.6
C[C@@H]1CN([C@H](C)CO)C(=O)c2c(c3ccccc3n2C)-c2ccccc2CO[C@H]1CN(C)Cc1ccc(-c2ccccc2)cc1	x	x	x	-1.4	x	x	x
CCCCC1=CC2=CC(=O)C(C)(OC(=O)c3cccs3)C(=O)C2=CO1 (stereo unspecified)	-1.4	27.2	2.0	-20.0	38.9	30.2	x
Cc1ccc(S(=O)(=O)NN=Cc2ccco2)cc1	x	x	x	-8.6	x	x	x
CC1C2(C)OCC(C#N)(C(=N)O2)C1(C#N)C#N (stereo unspecified)	x	32.1*	x	x	37.0	35.5*	6.7
Nc1c(/C=C2\C=CC(=O)C(O)=C2)c(=O)nc2sc(CC(=O)N3CCCCC3)nn12	x	x	x	x	x	x	x	DNA intercal 2=8.3%
COc1cc(OC)c(OC)cc1/C=C/c1cc(C(=O)O)c2ccccc2n1	-1.3	5.2	0.2	-7.8	-1.4	14.6	x
SMILES	Keap1 Nrf2 FP	Bcl-xL primary	LANA DNA inh	E coli Lon inh	MCL1 BIM primary	GLD-1 TGE inh	GLD-1 TGE cf	others
CC1=C(C(=O)Nc2cc(C(=O)NCCCOC(C)C)ccc2C)SCCO1	-6.9	-2.0	-1.5	6.8	-5.5	5.9	x
COc1ccc(S(=O)(=O)N2CCOCC2)cc1NC(=O)CCCSc1ccccc1	x	x	x	-11.6	x	x	x
CN(c1ccccc1)S(=O)(=O)c1cccc(NC(=O)CCNC(=O)c2ccco2)c1	x	x	x	-5.1	x	x	x
COc1ccccc1NC(=O)COC(=O)c1ccccc1C(=O)N1CCN(c2ccccc2)CC1	x	42.1*	x	24.3*	43.7*	33.1*	3.9	eLon confirm=5.2
Clc1ccc(-n2ncc3c(NCC4CCCO4)ncnc32)cc1 (stereo unspecified)	-2.9	0.5	-1.0	-1.0	-0.2	-1.8	x
CC(=O)ON1C(C)(C)CC(OC(=O)c2ccccc2)CC1(C)C	-0.2	0.5	0.1	-4.7	-2.6	0.1	x
COc1ccccc1Cc1c(-c2ccc(C#N)cc2)nc2ccc(Br)cn12	x	x	x	-24.0	x	x	x
CCOc1ccc(-c2noc(-c3cccnc3)n2)cc1OCC	x	1.1	x	-1.1	3.4	102.5*	-1.9
NN=C1C(=O)c2cccc3cccc1c23	-2.4	x	-1.1	-2.7	x	x	x
Cc1c(O)ccc2cc(S(=O)(=O)c3ccccc3)c(=O)oc12	3.4	37.5*	9.0	-6.6	36.6	33.9*	48.9*
CCc1cccc(C)c1NC(=O)C1=C(C(=O)O)CCCC1	-1.5	29.2	3.3	18.8*	31.6	38.6*	7.2	eLon confirm=32.3*
CCN(CC(=O)Nc1c(F)cccc1F)C(=O)CCCOc1ccccc1	-1.7	x	-1.2	15.9	x	x	x
O=C(OCCN1CCCCC1)c1c[nH]c2ccccc12	-1.5	10.3	0.7	0.2	3.4	31.8*	-3.7
COc1ccc(NC(=O)c2oc3ccccc3c2NC(=O)C2CCCO2)cc1OC (stereo unspecified)	0.9	4.4	1.4	1.1	2.0	70.3*	-2.3
CC(C)NS(=O)(=O)c1ccc(NC(=O)C(C)OC(=O)CCCOc2ccccc2)cc1 (stereo unspecified)	2.1	x	0.6	-1.6	x	x	x
Cc1c(O)ccc(-c2n[nH]c(C(=O)O)c2-c2nc3ccccc3s2)c1O	-3.4	10.6	0.0	0.7	14.4	44.5*	50.7*
CC(NC(=O)NC(=O)c1cccc([N+](=O)[O-])c1)C1CC1 (stereo unspecified)	-3.8	x	1.1	7.2	x	x	x
